Test results reported in PubChem BioAssay (NCATS).
The source made the active and inactive calls. Entries that show only a call come without a potency. The call rests on the fitted dose curve; in most records, active means well fitted inhibition curve with a large enough effect; inconclusive means small, poorly fitted or top-dose-only effect; inactive means flat fitted curve, though single readings scatter.

The compounds below were run against Luciferin 4-monooxygenase (Photinus pyralis) (UniProt P08659) (assay: Primary firefly luciferase (FLuc) qHTS assay for identification of artifact compounds. (AID 1845220; further: nearly all actives have a fitted effect of over 60% in size)). Settings: purified firefly luciferase, luminescence, 5 min; series mostly up to 54.1 µM.
In short: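 Reaction readout was CCD-imaged luminescence, taken 5 min after adding 10 nM purified firefly enzyme to compound-treated wells holding 10 uM luciferin and ATP in pH 7.6 buffer.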
Potency means the concentration at half of the fitted maximal effect.

**Q.** For `COc1ccc(-c2csc(NC(=O)[C@H]3CCCCN3S(=O)(=O)c3ccc(C)cc3)n2)cc1`, which Potency is on record?
**A.** inactive

**Q.** For `O=C(O)C1=CO[C@@H](O[C@@H]2O[C@H](CO)[C@@H](O)[C@H](O)[C@H]2O)[C@@H]2C(CO)=CC[C@H]12`, which Potency is on record?
**A.** inactive

**Q.** For `C=C1C(=O)O[C@H]2/C=C(/C)[C@@H](OC(C)=O)C/C=C(\C)C[C@@H](OC(=O)/C(=C/C)COC(=O)/C(=C/C)CO)[C@@H]12`, which Potency is on record?
**A.** inactive

**Q.** For `Oc1ccc(-c2cnc3ccc(NCc4ccco4)nn23)cc1`, which Potency is on record?
**A.** inactive

**Q.** `COC(=O)c1cc2c(C(F)(F)F)cc(-c3ccccc3)cc2n1O` was tested. Which Potency did it give?
**A.** inactive

**Q.** With `COc1cc(OC)c2c(=O)[nH]c(-c3cc(C)c(OCCO)c(C)c3)nc2c1` as the compound, how does the Potency read?
**A.** 15.1 µM (active)

**Q.** For `C=C1C(=O)OC2C1CCC1(C)C(O)CC=C(C)C21` (centres undefined), which Potency is on record?
**A.** inactive

**Q.** `CO[C@H]1[C@@H](O)[C@H](O[C@H]2CC[C@@]3(C)C(CCC4C3CC[C@]35COC6(COC(=O)C6)C3CCC45O)C2)O[C@@H](C)[C@@H]1OC1OC(CO)C(OC2OC(CO)C(O)C(O)C2O)C(O)C1O` (some centres undefined) was tested. Which activity change, negative = inhibition did it give?
**A.** -4.26% [at 11.6 µM] (inactive)

**Q.** `Fc1ccc(-c2cncc(CN3CCN(c4cccc5c4OCCO5)CC3)c2)cc1` was tested. Which Potency did it give?
**A.** inactive

**Q.** For `CC(C)C[C@H](C(=O)O)c1cc(-c2ccc(C(F)(F)F)cc2)cc(-c2ccc(C(F)(F)F)cc2)c1`, which Potency is on record?
**A.** inactive

**Q.** `COc1cc(/C=C2\CC[C@H]3COC[C@@H](c4cc(F)c(F)c(F)c4)N3C2=O)ccc1-n1cnc(C)c1` was tested. Which Potency did it give?
**A.** inactive

**Q.** Which Potency does the source give for `CC(C)(CNC(=O)c1cccc(-c2noc(C(F)(F)F)n2)c1)c1coc(-c2ccccc2)n1` here?
**A.** inactive

**Q.** With `C=C1CC[C@@H]2[C@](C)(CO)[C@H](O)CC[C@@]2(C)[C@@H]1CC(=O)C1=CCOC1=O` as the compound, how does the Potency read?
**A.** inactive

**Q.** With `O=C(Nc1ccc(C(O)(C(F)(F)F)C(F)(F)F)cc1)c1ccc(C(F)(F)F)cc1` as the compound, how does the Potency read?
**A.** inactive

**Q.** How did the Potency turn out when `COC1=CC(=O)O/C1=C(/OC)[C@@H]1O[C@H]1c1ccccc1` was run?
**A.** inactive

**Q.** `COc1ccc(C2(N(C)C(=O)c3ccc(NC(=O)c4ccco4)cc3)CCOCC2)cc1` was tested. Which Potency did it give?
**A.** inactive

**Q.** Which Potency does the source give for `C[C@@H]1CC[C@]2(C(=O)O)CC[C@]3(C)C(=CCC4[C@@]5(C)CC[C@H](O)[C@](C)(C(=O)O)C5CC[C@]43C)C2[C@]1(C)O` (some centres undefined) here?
**A.** inactive

**Q.** `CN(C)c1ccnc2sc3c(=O)n(N4CCCCCC4)cnc3c12` was tested. Which Potency did it give?
**A.** inactive

**Q.** How did the Potency turn out when `COCCCNC(=O)c1ccc(Cn2c(=O)c3ccccc3n(Cc3ccc(C(C)C)cc3)c2=O)cc1` was run?
**A.** inactive

**Q.** `O=C(Nc1ccc(Cl)cc1)c1ccccc1NCc1ccncc1` was tested. Which Potency did it give?
**A.** inactive

**Q.** How did the Potency turn out when `C[C@@H]1C[C@H]2O[C@@]3(O[C@@H]2C(C)(C)O)C(O)[C@@]2(C)C4CCC5C(C)(C)[C@@H](O[C@H]6OC[C@H](O)[C@@H](O)[C@@H]6O)CC[C@@]56C[C@@]46CC[C@]2(C)C13` (some centres undefined) was run?
**A.** inactive

**Q.** With `CC(=O)C=C=C1C(C)(C)CC(O)CC1(C)O[C@@H]1O[C@H](CO[C@H]2OC[C@](O)(CO)[C@H]2O)[C@@H](O)[C@H](O)[C@H]1O` (some centres undefined) as the compound, how does the Potency read?
**A.** inactive

**Q.** How did the Potency turn out when `Nc1ncnc2c1c(-c1ccc(Cl)cc1)nn2-c1cccc(-c2cnnn2Cc2cccc(-c3ccccc3)c2)c1` was run?
**A.** inactive

**Q.** With `Cc1nc(C(=O)N2CCC[C@H]2Cc2nnc(-c3ccccc3)o2)c(-c2ccccc2F)s1` as the compound, how does the Potency read?
**A.** inactive

**Q.** How did the Potency turn out when `COc1cc2ncnc(Nc3cccc(I)c3)c2cc1OC` was run?
**A.** inactive

**Q.** For `C=C1C(=O)O[C@@H]2[C@H]1CC(=O)[C@H](C)[C@@](O)(C(=O)/C=C/C)[C@H]2OC(=O)C(C)CC` (some centres undefined), which Potency is on record?
**A.** inactive

**Q.** For `CCC(CC)(NC(=O)C(C)C)C(=O)N[C@@H](CCCN=C(N)N)C(=O)NC1(C(=O)NC(c2ccc(F)cc2)c2ccc(F)cc2)CCCC1`, which Potency is on record?
**A.** inactive

**Q.** `C=C1CCC2C(C)(C)CCCC2(C)C1CC/C(C)=C\CO` (centres undefined) was tested. Which Potency did it give?
**A.** inactive

**Q.** With `CCc1ccccc1OC[C@@H](O)CN[C@H]1CCCc2ccccc21` as the compound, how does the Potency read?
**A.** inactive

**Q.** Which Potency does the source give for `COc1cc(-c2nc(N[C@H](CO)Cc3ccccc3)ccc2C(=O)NCCOc2ccccc2)cc(OC)c1OC` here?
**A.** inactive

**Q.** With `CC(C)(C)Sc1c(CC(C)(C)C(=O)O)n(Cc2ccc(Cl)cc2)c2ccc(OCc3ccc4ccccc4n3)cc12` as the compound, how does the Potency read?
**A.** inactive

**Q.** `CC(=O)O[C@H]1CC2C(COC(=O)CC(C)C)=CO[C@@H](OC(=O)CC(C)C)C2[C@]12CO2` (some centres undefined) was tested. Which Potency did it give?
**A.** inactive

**Q.** With `O=C1COc2nccc(-c3ccccc3F)c2CN1Cc1cc(C(F)(F)F)cc(C(F)(F)F)c1` as the compound, how does the Potency read?
**A.** inactive

**Q.** For `CC(C)(O)c1ccn2c(-c3ccc(F)c(-c4ccc(F)cc4C#N)c3)cnc2c1F`, which Potency is on record?
**A.** inactive

**Q.** With `C[C@@H](Nc1ncnc2[nH]c(-c3ccc(O)cc3)cc12)c1ccccc1` as the compound, how does the Potency read?
**A.** inactive

**Q.** How did the Potency turn out when `Cc1csc(N(C(=O)CSc2ccc(-c3ccccc3)nn2)C2CC2)n1` was run?
**A.** inactive

**Q.** Which Potency does the source give for `CC12CCC(OC3OC(CO)C(O)C(O)C3OC3OC(CO)C(O)C(O)C3O)CC1CCC1C2CCC2(C)/C(=C3/COC(=O)C3)CCC12O` (centres undefined) here?
**A.** inactive

**Q.** Which Potency does the source give for `CCOc1nc(NC(=O)Cc2cc(OC)ccc2OC)cc(N)c1C#N` here?
**A.** inactive

**Q.** How did the Potency turn out when `C/C(=C\CO[C@@H]1O[C@H](CO[C@H]2OC[C@](O)(CO)[C@H]2O)[C@@H](O)[C@H](O)[C@H]1O)C(C)(C)O` was run?
**A.** inactive
